Bioassay records as filed in PubChem BioAssay.
DT40 TDP1 no CPT: qHTS for Inhibitors of human tyrosyl-DNA phosphodiesterase 1 (TDP1): qHTS in cells in absence of CPT | Potency, µM (doses to about 46.2 µM), usual class: inhibitors | actives 15% (n = 420,000) | DT40 Tdp1-/- hTDP1 cells, no CPT, ATP luminescence, 48 h; further: nearly all actives have a fitted effect of over 55% in size
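A cellular qHTS used chicken DT40 cells lacking endogenous Tdp1 but carrying stably transfected human TDP1. Compounds were applied without camptothecin, and cell growth kinetics were judged by ATP-dependent luminescence after ≥48 hr.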
IL1B secr inh: inhibitors of inflammasome signaling (IL-1 beta secretion); THP-1 LPS/ATP IL-1B secretion, AlphaLISA, 16 h; stronger effect = lower value; activity change, % at 57.5 µM; actives 4.7% (n = 360,000); AID 743279; in the data active means activity change below about -50%; inconclusive means mostly about -30% to -49%
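THP-1 cells pretreated 1 hr with compounds (up to 57.5 uM final), then stimulated with LPS (250 ng/mL final) plus ATP (1.25 mM final); secreted IL-1B measured by AlphaLISA after 16 hr, decreased signal indicating inhibition.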
HT1080 IDH1KD tx: toxicity to HT-1080 IDH1 knockdown cells (counter line); Potency, µM (series often up to 46.1 µM), usual class: cytotoxic; actives 2% (n = 360,000); HT-1080 IDH1 knockdown viability, ATP luminescence, 48 h
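Using the IDH1-knockdown HT-1080 line run in the same batch and compound series as the NT line, viability after 48 h at 37 °C was determined by CellTiter-Glo luminescence and expressed as % activity.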
HT1080NT lethal: kills 2HG-producing HT-1080-NT fibrosarcoma cells. HT-1080-NT fibrosarcoma viability, CellTiter-Glo ATP luminescence, 48 h. Potency, µM (series often up to 46.1 µM), usual class: cytotoxic. actives 1.6% (n = 360,000);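 further: NT is the 2HG producing partner of a matched IDH1 knockdown line; nearly all actives have a fitted effect of over 55% in size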
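HT-1080-NT; 750 cells/well; 5% FBS RPMI; 48 h compound, 37 degrees C; CellTiter-Glo luminescence; curve fitting and curve-class assignment.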
DT40 TDP1 CPT: growth inhibition of DT40 Tdp1-/-;hTDP1 cells with camptothecin (screen for TDP1 inhibitors); chicken DT40 Tdp1-/-;hTDP1 cells + 20 nM CPT, ATP luminescence, 48 h; Potency, µM (top dose mostly 46.2 µM), actives largely listed as inhibitors; actives 12% (n = 420,000); AID 686979; further: nearly all actives have a fitted effect of over 55% in size
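Chicken DT40 Tdp1-/- cells stably complemented with human TDP1 were seeded at 400 cells/well in medium containing 20 nM camptothecin, exposed to pin-transferred compounds, and grown at 37 °C for at least 48 hr. Viability was read as ATP luminescence.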
Hits are given with their value; . = inactive; ? = inconclusive; / = not tested or not shown; [ ] = remark or other dose. Compounds with a hit are over-represented: about 19% of the library has one in this group of screens. Unless noted, the call rests on the fitted dose curve; in most records, active means well fitted curve in the direction sought with a large enough effect; inconclusive means small, poorly fitted or top-dose-only effect, or another doubt; inactive means no such curve, though single readings can be large; an effect the other way counts as inactive or inconclusive.

SMILES | DT40 TDP1 no CPT | IL1B secr inh | HT1080 IDH1KD tx | HT1080NT lethal | DT40 TDP1 CPT
CN(CC(=O)Nc1c(Cl)cccc1Cl)C(=O)CNC(=O)c1sc2ccccc2c1Cl | ? | . | . | . | ?
Cc1ccc(C2c3[nH]c4ccccc4c3C[C@H]3C(=O)N(c4ccccc4C(=O)N4CCC(C(=O)O)CC4)C(=O)N23)cc1 (some centres not stated) | . | . | . | . | .
O=C(NCc1cccnc1)c1cc(C2CCCCN2S(=O)(=O)c2ccccc2)on1 (configuration not stated) | ? | . | . | . | .
CCOC(=O)C1=C(c2ccccc2)NC(SC)=C(C#N)C1c1ccco1 (configuration not stated) | 20.6µM | . | . | . | 18.4µM
CCOc1ccc(CC(=O)NCCS(=O)(=O)N2CCN(c3ccccc3OC)CC2)cc1 | 21µM | / | / | / | 12µM
O=C1C(=Cc2cccc(F)c2)Cc2ccccc21 | ? | . | . | . | .
CCn1c(SCC(=O)N2CCN(c3ccc(F)cc3)CC2)nc2ccccc2c1=O | ? | . | . | . | 21µM
C=CCN(c1ccccc1)S(=O)(=O)c1cccc(C(=O)N(CC)CC(=O)Nc2c(F)cccc2F)c1 | 15µM | . | . | . | 23µM
CCC1CCCCN1C(=O)CSc1nc2ccsc2c(=O)n1Cc1ccccc1 (configuration not stated) | 9.2µM | . | . | . | 20.6µM
c1cc2c3c(c1)c1c(n3CCNC2)CCCC1 | 24µM | / | / | / | ?
COc1ccc2oc3cc(NCCN(C)C)ccc3c(=O)c2c1 | 26µM | / | ? | ? | ?
CC1=CC2=NC(=O)CC(C)(C(=O)N(CC(=O)NC(C)(C)C)C3CCCC3)N2C=C1 (configuration not stated) | . | . | . | . | .
COc1cc(C(=O)NCCOc2ccccc2)cc(OC)c1OC | . | . | . | . | .
CN(C)CCC(=O)N1C/C(=C/c2ccccc2)C(=O)/C(=C\c2ccccc2)C1 | 1.84µM | -99.5 | 0.581µM | ? | 1.84µM
Cc1ccc(C)c2[nH]c(=O)c(CN(CCN3CCCC3)C(=O)Nc3cccc(Cl)c3)cc12 | 18.4µM | ? | ? | ? | 23.1µM
O=C(N/N=C/c1ccc(OC(F)F)cc1OC(F)F)NC1CCCCC1 | ? | -81 | . | . | ?
Cc1c(C(=O)N(C)Cc2ccccc2)oc2ccc(S(=O)(=O)N3CCCC3)cc12 | ? | . | . | . | .
O=C(O)C1CCC(Cn2c(SCc3cc(=O)n4cc(Cl)ccc4n3)nc3ccsc3c2=O)CC1 (configuration not stated) | ? | . | . | . | ?
COc1ccccc1NCC(=O)N/N=C/c1cccnc1 | . | . | . | . | .
CC(NC(=O)c1cccs1)c1ccc(Br)cc1 (configuration not stated) | . | . | . | . | .
CC(C)(C)[C@@H]1CCC(=O)N(CC[C@H](N=[N+]=[N-])c2ccccc2)CC1 | 18µM | . | . | . | ?
COc1ccc(NC(=O)COC(=O)CCc2ccccc2)c(OC)c1 | . | . | . | . | .
COc1cnn(-c2ccc(F)cc2)c(=O)c1Br | . | . | . | . | .
O=[N+]([O-])c1ncccc1OCc1ccccc1Br | ? | . | . | . | .
CCOC(=O)C1CCCN(C(=O)c2ccc(NC(=O)c3nsc4ccccc34)cc2)C1 (configuration not stated) | 16.4µM | / | / | / | ?
SMILES | DT40 TDP1 no CPT | IL1B secr inh | HT1080 IDH1KD tx | HT1080NT lethal | DT40 TDP1 CPT
Brc1cccc(Cn2c(-c3cncs3)nc3ccccc32)c1 | . | . | . | . | ?
Cc1cccc(C)c1NC(=O)COC(=O)[C@@H]1CCCN1C(=O)c1cccs1 | . | . | . | . | .
Cn1c(-c2ccc(F)c(F)c2)cc2onc(-c3ccccc3)c2c1=O | 23.1µM | . | . | . | 16.4µM
N=c1sccn1CC(=O)Nc1ccccc1Sc1ccccc1 | ? | -55 | . | . | .
NC(Cc1ccccc1)C(=O)O (configuration not stated) | . | / | / | / | .
CC1CCN(C(=O)C2(NC(=O)Nc3cccc(F)c3)CCCCC2)CC1 | ? | . | . | . | .
CC(=O)Nc1ccc(S(=O)(=O)N(C)CC(=O)Nc2ccccc2N2CCCC2)cc1 | ? | . | . | . | ?
CC(=O)c1c(C)oc2ccc(N(C(=O)Oc3ccccc3)S(=O)(=O)c3ccc(C(C)(C)C)cc3)cc12 | 9.2µM | / | / | / | 5.2µM
